Assay results reported in PubChem BioAssay (NCATS).
Records with an inconclusive call do not appear. Calls of active or inactive are those of the source. Calls come from the whole dose curve; as a rule, active = well fitted inhibition curve with a large enough effect; inconclusive = small, poorly fitted or top-dose-only effect; inactive = no such curve, though single readings can be large or run the other way.

The molecules below were run against Cytochrome P450 3A4 (Homo sapiens) (UniProt P08684) (assay: qHTS Assay for Inhibitors and Substrates of Cytochrome P450 3A4 (AID 884; note: nearly all actives have a fitted effect of over 50% in size)). Settings: recombinant CYP3A4, Luciferin-PPXE luminescence; series mostly up to 57.1 µM.
Method in brief: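 Luminescent readout of luciferin produced by CYP3A4 (20 nM) dealkylation of Luciferin-PPXE, 25 uM (its KM). NADPH-driven reaction ran 60 min at RT after 10 min compound preincubation; data scaled to 57 uM ketoconazole as 100% inhibition.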
Potency is the fitted concentration of half-maximal effect.

Chain of Cytochrome P450 3A4 (Homo sapiens) (P08684 whole entry, looked up): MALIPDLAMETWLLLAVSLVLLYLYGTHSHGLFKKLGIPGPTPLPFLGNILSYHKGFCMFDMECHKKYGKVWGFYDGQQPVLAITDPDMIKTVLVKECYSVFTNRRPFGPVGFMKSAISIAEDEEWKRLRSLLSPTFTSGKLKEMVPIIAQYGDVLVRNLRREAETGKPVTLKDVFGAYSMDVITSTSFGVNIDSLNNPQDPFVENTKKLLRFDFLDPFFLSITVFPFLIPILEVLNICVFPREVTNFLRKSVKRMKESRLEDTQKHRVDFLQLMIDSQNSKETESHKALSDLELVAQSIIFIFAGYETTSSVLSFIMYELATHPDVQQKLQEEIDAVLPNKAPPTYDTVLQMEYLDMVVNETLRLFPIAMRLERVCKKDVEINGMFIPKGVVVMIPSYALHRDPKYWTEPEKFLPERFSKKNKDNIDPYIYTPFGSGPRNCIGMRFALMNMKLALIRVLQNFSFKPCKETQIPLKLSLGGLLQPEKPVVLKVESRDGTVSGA

Potency, active:
COc1ccc2nc3c(c([Si](C)(C)C(C)(C)C)c2c1)Cn1c-3cccc1=O 1.58 µM, CCCC[C@@H]1C[C@H]1C(NC(=O)c1ccccc1)c1ccc(Cl)cc1 (stereo partly specified) 3.98 µM, CCCC[C@@H]1C[C@H]1C(NC(=O)c1cccs1)c1ccccc1C(F)(F)F (stereo partly specified) 3.16 µM, CCCC[C@H]1C[C@@H]1[C@@H]1N(P(=O)(c2ccccc2)c2ccccc2)[C@](CO)(c2ccccc2)CC12CC2 2 µM, CNC(=O)[C@H](C)[C@@H]1C[C@@]1(C)[C@@H](NC(=O)OCc1ccccc1)c1ccccc1 2.51 µM, COc1cc2nc3c(c([Si](C)(C)C(C)(C)C)c2cc1OC)Cn1c-3cccc1=O 3.98 µM, CCCC[C@@H]1C[C@H]1C(NC(=O)c1ccc(C(F)(F)F)cc1)c1ccc(C(=O)OC)cc1 (stereo partly specified) 5.01 µM, CCC/C=C(\CCC)C(NS(=O)(=O)CC12CCC(CC1=O)C2(C)C)c1ccc(C(=O)OC)cc1 (stereo unspecified) 3.98 µM, COC(=O)c1ccc(C23CC2(C(NP(=O)(c2ccccc2)c2ccccc2)c2ccccc2)C3)cc1 (stereo unspecified) 3.16 µM, COC(=O)[C@@]1(Cc2ccc(F)cc2)[C@H]2c3cc(C(=O)N(C)C)n(Cc4ccc(C)c(F)c4F)c3C[C@H]2CN1C(=O)c1ccccc1 0.794 µM, COC(=O)[C@@]1(Cc2ccccc2)[C@H]2c3cc(C(=O)N4CCCC4)n(Cc4nc5ccccc5[nH]4)c3C[C@H]2CN1C(=O)c1ccccc1 1.26 µM, CCCC[C@@H]1C[C@H]1C(NC(=O)Cc1ccccc1)c1ccc(Cl)cc1 (stereo partly specified) 2.51 µM, CCC/C=C(\CCC)C(NS(=O)(=O)c1cccc2cccnc12)c1ccc(C(=O)OC)cc1 (stereo unspecified) 5.01 µM, COC(=O)[C@@]1(Cc2ccc(OC)cc2)[C@@H]2[C@@H](CC(=O)[C@H]2CC(=O)C(=O)N2CCCC2)CN1C(=O)c1ccccc1 0.794 µM, CCC/C=C(\CCC)C(NP(=O)(c1ccccc1)c1ccccc1)c1ccc(-c2ccccc2)cc1 (stereo unspecified) 3.98 µM, COC(=O)[C@@]1(Cc2ccc(F)cc2)[C@H]2c3cc(C(=O)N(C)C)n(Cc4ccc(C)o4)c3C[C@H]2CN1C(=O)c1ccccc1 2.51 µM, COc1ccc(COC2OC[C@]3(C)[C@H]4C5=C(CN3C(=O)OC(C)(C)C)[C@H](C)C(CO)C(CO)C5CC[C@@H]24)cc1 (stereo partly specified) 7.94 µM, COC(=O)[C@@]1(Cc2ccccc2)[C@H]2c3cc(C(=O)N4CCCC4)n(C)c3C[C@H]2CN1C(=O)c1ccccc1 3.98 µM, COC(=O)c1ccc(C(NC(=O)c2ccco2)[C@]2(C)C[C@H]2C2CCCCC2)cc1 (stereo partly specified) 7.94 µM, CCC/C=C(\CCC)C(NC(=O)c1cccs1)c1ccc(C(F)(F)F)cc1 (stereo unspecified) 2.51 µM

Potency, inactive:
CCC/C=C(\CCC)C(NP(=O)(c1ccccc1)c1ccccc1)c1ccc(C(F)(F)F)cc1 (stereo unspecified)
